Source: PubChem BioAssay AID1159580 (chemical genetic matrix, 2015)
In all, about 5,500 compounds went through this assay and about 2,000 (36%) were called active. Inconclusive results (about 18%) are left out. Rule as the data show it: active = normalized growth mostly below about 0.91 (no sharp cut-off); inconclusive = no clear call, values can overlap the other calls; inactive = mostly above about 0.92. The list shows a part of the results.

Test: chemical genetic growth profiling, strain panel (AID 1159580);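 also: tested at 20 µM; growth read once vehicle control cultures reached saturation at 30 °C; 1 = growth at the plate median or of vehicle wells; lower values mean less growth of the strain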
Conditions: S. cerevisiae deletion strains, growth OD
[1] = locus YHR030C, strain SLT2, active compounds read low
[2] = locus YHR079C, strain IRE1, active compounds read low
[3] = locus YJL095W, strain BCK1, active compounds read low
[4] = locus YJR066W, strain TOR1, active compounds read low
[5] = locus YLR113W, strain HOG1, active compounds read low
[6] = locus YNL183C, strain NPR1, active compounds read low
[7] = locus YOR231W, strain MKK1, active compounds read low
[8] = locus YPL256C, strain CLN2, active compounds read low

Measured: normalized growth

CC(N)C(=O)NC(Cc1ccccc1)C(=O)O (centres undefined)
inactive: [1] 0.937 | [2] 0.952 | [3] 0.96 | [4] 0.886 | [5] 1.02 | [6] 0.89 | [7] 0.982 | [8] 0.925

O=C1C(=O)N(CN2CCc3c([nH]c4ccccc34)C2C(F)(F)F)c2ccc(F)cc21 (centres undefined)
inactive: locus YAR019C, strain CDC15, active compounds read low 0.978 | locus YBL105C, strain PKC1, active compounds read low 0.983 | locus YBR135W, strain CKS1, active compounds read low 0.982 | locus YBR136W, strain MEC1, active compounds read low 0.974 | locus YBR160W, strain CDC28, active compounds read low 0.962 | locus YDL017W, strain CDC7, active compounds read low 0.983 | locus YDL028C, strain MPS1, active compounds read low 0.975 | locus YDL101C, strain DUN1, active compounds read low 0.988 | locus YDL108W, strain KIN28, active compounds read low 0.973 | locus YDL132W, strain cdc53, active compounds read low 0.972 | locus YDL214C, strain PRR2, active compounds read low 0.841 | locus YDR052C, strain DBF4, active compounds read low 0.991 | locus YDR054C, strain cdc34, active compounds read low 0.974 | locus YDR226W, strain ADK1, active compounds read low 0.98 | locus YDR477W, strain SNF1, active compounds read low 0.86 | locus YER123W, strain YCK3, active compounds read low 0.692 | locus YER133W, strain GLC7, active compounds read low 0.894 | locus YFL009W, strain cdc4, active compounds read low 0.977 | locus YFL029C, strain CAK1, active compounds read low 0.959 | locus YFR003C, strain YPI1, active compounds read low 0.981 | locus YFR019W, strain FAB1, active compounds read low 0.839 | locus YFR028C, strain CDC14, active compounds read low 0.963 | locus YGR040W, strain KSS1, active compounds read low 0.891 | locus YGR052W, strain FMP48, active compounds read low 0.804 | locus YGR092W, strain DBF2, active compounds read low 0.612 | [2] 0.667 | locus YHR082C, strain KSP1, active compounds read low 0.614 | locus YHR205W, strain SCH9, active compounds read low 0.795 | locus YIL147C, strain SLN1, active compounds read low 0.982 | [3] 0.791 | locus YJL128C, strain PBS2, active compounds read low 0.934 | locus YJL157C, strain FAR1, active compounds read low 0.886 | locus YJR016C, strain ILV3, active compounds read low 0.993 | locus YJR066W, strain TOR1 (second series), active compounds read low 0.825 | [4] 0.784 | locus YKL048C, strain ELM1, active compounds read low 0.879 | locus YKL067W, strain YNK1, active compounds read low 0.865 | locus YKL193C, strain SDS22, active compounds read low 0.972 | locus YKL203C, strain TOR2, active compounds read low 0.934 | locus YLR133W, strain CKI1, active compounds read low 0.836 | locus YLR403W, strain SFP1, active compounds read low 0.942 | locus YML070W, strain DAK1, active compounds read low 0.716 | locus YMR001C, strain CDC5, active compounds read low 0.962 | locus YMR205C, strain PFK2 (second series), active compounds read low 0.888 | locus YMR277W, strain FCP1, active compounds read low 0.947 | locus YNL006W, strain LST8, active compounds read low 0.982 | locus YNL020C, strain ARK1, active compounds read low 0.741 | locus YNL161W, strain CBK1, active compounds read low 0.979 | [6] 0.666 | locus YNL207W, strain RIO2, active compounds read low 0.983 | locus YNL222W, strain SSU72, active compounds read low 0.98 | locus YNL307C, strain MCK1 (second series), active compounds read low 0.682 | locus YOL078W, strain AVO1, active compounds read low 0.972 | locus YOL136C, strain PFK27, active compounds read low 0.711 | locus YOR061W, strain CKA2, active compounds read low 0.917 | locus YOR119C, strain RIO1, active compounds read low 0.907 | [7] 0.8 | locus YOR329C, strain SCD5, active compounds read low 0.994 | locus YPL031C, strain PHO85, active compounds read low 0.82 | locus YPL153C, strain RAD53, active compounds read low 0.74 | locus YPL204W, strain HRR25, active compounds read low 0.798 | locus YPL209C, strain IPL1, active compounds read low 0.987 | locus YPR025C, strain CCL1, active compounds read low 0.993 | locus YPR106W, strain ISR1, active compounds read low 0.978 | locus YPR111W, strain DBF20, active compounds read low 0.969 | strain NNK1, active compounds read low 0.981 | strain TSCII, active compounds read low 0.958
active: [1] 0.329 | locus YKL101W, strain HSL1, active compounds read low 0.711 | [5] 0.726 | [8] 0.471
